Data reported in the supplement of paper PMC10338343.
± gives the standard deviation.

Tested on: MILI (PIWIL2) piRISC loaded with L1MC piRNA (26 nt)
Assay: pre-steady-state target cleavage rate (min^-1); guide: L1MC piRNA 5'p-UAACUAAAUACUAUGCAAGCUGUAGG; MIWI and MILI are mouse PIWI proteins and EfPiwi is from a freshwater sponge; tags in brackets are library labels; higher = faster piRNA-guided slicing of the target
Conditions: auxiliary factor: 500 nM mouse GTSF1
In short: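 Active affinity-purified piRISC (1 nM) loaded with one synthetic guide was mixed with a transcribed, DNA-blocked target RNA library (0.1 nM), with or without 500 nM GTSF1 partner protein, in HEPES–potassium acetate buffer at 33 °C for 0–8 or 0–960 min. Uncleaved targets were sequenced, normalised to depth and to weakly complementary targets, and pooled across three trials, with k3 capped at 0.0001 min^-1. The pre-steady-state cleavage rate was determined with a burst-and-steady-state fit.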

Sequence | pre-steady-state target cleavage rate
UCCUGCUACAGUCUUGCAUAGUAUUUAGUUA | 0.222 ± 0.021
UCCUCCAACAGCUUGCAUAGUAUUUAGUAA | 0.232 ± 0.02
UCCUGGAUGUGCUUGCUUACUAUUUAGUUA | 0.0117 ± 0.005
UCCUGGAUGACCUUGCAUUGUAUUUAGUUA | 0.0617 ± 0.0098
UCCUGGAUGAGGUUGCAUUGUAUUUAGUUA | 0.0484 ± 0.01
UCCUGGAUGAGCUAGGAUAGUAUUUAGUUA | 0.131 ± 0.021
UCCUGGAUGUGCUUGGAUAGUUUUUAGUUA | 0.00761 ± 0.0046
UCCUGGAUGUGGUUGCAUAGUAUAUAGUUA | 0.158 ± 0.023
UCCUGGAUGUCGAUGCAUAGUACUUUAGUUA | 0.0153 ± 0.0039
UCCUGGAUGAGGUUGCAUAGUAUAUAGUUA | 0.163 ± 0.04
UCCUGGUACAGCUUGCAUACUAAUUAGUUA | 0.0462 ± 0.019
UCCUGGAUGUCGAUGCUUAGUAUUUAGUUA | 0.019 ± 0.0053
UCCUGGUACAGCUUGGUUAGUAUUUAGUAA | 0.159 ± 0.038
UCCUGGUACAGCAUGCAUAGUAUUUUGUUA | 0.11 ± 0.022
UCCUGGAUGUCGUUGCAUAGUAUUUAGUAUA | 0.127 ± 0.03
UCCUGGAUGUGCUUGGUUAGUAUUUAGUAA | 0.149 ± 0.026

Same assay, conditions: auxiliary factor: none (no GTSF1)

Sequence | pre-steady-state target cleavage rate
UCCUCCUACAGCUUGCAUAGUAUUUAGUUC [g2:g26:cont:t1C] | 0.0143 ± 0.0047
UCCUGGAUGUCCUUGCAUAGUAAAUAGUUA | 0.00497 ± 0.0022
UCCUGCUACAGCUUGGUAAGUAUUUAGUUA | 0.00591 ± 0.0018
UCCUGGAACAGCUUGCAUAGUCAUUUAGUUA | 0.00479 ± 0.0022
UCCUGGUACAGCUAGCAUAGUUUUUAGUUA | 0.00928 ± 0.0026
UCCUGGAUGUCCUUGCAUAGUAUUCUAGUUA | 0.00384 ± 0.0034
UCCUGGAUGUGGUUGGAUAGUAUUUAGUUA | 0.00858 ± 0.0028
UCCUGGAUGUCGUUGCUUAGUUUUUAGUUA | 0.00646 ± 0.0025
UCCUGGAUGUGCUUGCAUAGUAUUCUAGUUA | 0.00428 ± 0.0034
UCCUGCUACAGCUUGCAUAGUUAUUAGUUA | 0.00337 ± 0.002
UCCUGGAUGUGGCUUGCAUAGUAUUUAGUUA | 0.0089 ± 0.0042
UCCUGGAUGAGCUUGCAUAGUUAUUUAGUUA | 0.00489 ± 0.0022
UCCUGGAUGUCCUUGCAUAGGUAUUUAGUUA | 0.00689 ± 0.0025
UCCUGGUACAGGUUGCAUAGUAUUUACAAA | 0.00315 ± 0.003
UCCUGGAUGUCGAGGCAUAGUAUUUAGUUA | 0.00723 ± 0.0026
UCCUGGAUGACCUUGCAUAGUAUUAAGUUA | 0.00338 ± 0.0027
UCCUGGAACAGCUUGCUAGUAUUUAGUUA | 0.00397 ± 0.0027
UCCUGGAUGUGCUAGCAUACUAUUUAGUUA | 0.00539 ± 0.002
UCCUGGAUGUGCUUGCAUUGUAUUAAGUUA | 0.00354 ± 0.0033
UCCUGGAUGAGGUUGCAAAGUAUUUAGUUA | 0.00826 ± 0.0022

Sequence | pre-steady-state target cleavage rate
UCCUGGAUCAGCAUGCAUAGUAUUUACUUA | 0.00358 ± 0.0024
UCCUGGAUGUCCUUGCAUAGUAUUCAGUUA | 0.00338 ± 0.0028
UCCUGGAUCACCUUGCAUUGUAUUUAGUUA | 0.00486 ± 0.0032
UCCUGGAUGAGCUUGCAUAGUAUUUAGUAUA | 0.00501 ± 0.0033
UCCUGCUACAGUCUUGCAUAGUAUUUAGUUA | 0.00875 ± 0.0023
UCCUCCAACAGCUUGCAUAGUAUUUAGUAA | 0.00476 ± 0.0022
UCCUGGAUGUGCUUGCUUACUAUUUAGUUA | 0.00477 ± 0.0024
UCCUGGAUGACCUUGCAUUGUAUUUAGUUA | 0.00446 ± 0.0029
UCCUGGAUGAGGUUGCAUUGUAUUUAGUUA | 0.00431 ± 0.0027
UCCUGGAUGAGCUAGGAUAGUAUUUAGUUA | 0.00494 ± 0.0027
UCCUGGAUGUGCUUGGAUAGUUUUUAGUUA | 0.00414 ± 0.0024
UCCUGGAUGUGGUUGCAUAGUAUAUAGUUA | 0.00921 ± 0.0037
UCCUGGAUGUCGAUGCAUAGUACUUUAGUUA | 0.00479 ± 0.0029
UCCUGGAUGAGGUUGCAUAGUAUAUAGUUA | 0.00623 ± 0.0021
UCCUGGUACAGCUUGCAUACUAAUUAGUUA | 0.00356 ± 0.0031
UCCUGGAUGUCGAUGCUUAGUAUUUAGUUA | 0.00602 ± 0.0019
UCCUGGUACAGCUUGGUUAGUAUUUAGUAA | 0.01 ± 0.0031
UCCUGGUACAGCAUGCAUAGUAUUUUGUUA | 0.00364 ± 0.0034
UCCUGGAUGUCGUUGCAUAGUAUUUAGUAUA | 0.00811 ± 0.0035
UCCUGGAUGUGCUUGGUUAGUAUUUAGUAA | 0.0127 ± 0.003
